Reference: the supplement of paper PMC10849652
The full data set covers some 8,800 targets. This sample favours those with a hit. About 0.5% of all pairs of compound and target were hits. Values without a mark were called inactive.

Legend:
Test in all cases: log2 fold change, soluble protein after heating vs DMSO (PISA); higher = thermal stabilisation; K562 lysate, 10 uM; active = over 0.2 and 3.5 SD of the protein, either way, in both replicates (recomputed)
[1] = compound: CCCS(=O)(=O)Nc1ccc(F)c(C(=O)c2c[nH]c3ncc(-c4ccc(Cl)cc4)cc23)c1F [vemurafenib]
In short: (§1)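 A 30 min treatment with 10 μM compound was applied to crude K562 extract at 1 mg/mL protein in PBS pH 7.4 with 1 mM MgCl2. Heating for 3 min spanned 48°C-58°C, after which aliquots were pooled, adjusted to 0.5% NP-40 at 4°C and spun at 21,000xg for 90 min. TMTpro 16plex LC-MS/MS of the supernatant, with channel sums equalised, gave values recorded as log-two fold change in thermal stability against solvent controls, from duplicates.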

[2] = compound: CCCS(=O)(=O)Nc1ccc(F)c(C(=O)c2c[nH]c3ncc(Cl)cc23)c1F
In short: as §1

[3] = compound: CCN(CCCOc1ccc2c(Nc3cc(CC(=O)Nc4cccc(F)c4)[nH]n3)ncnc2c1)CCOP(=O)(O)O [barasertib]
In short: as §1

[4] = compound: CC[C@@H]1C(=O)N(C)c2cnc(Nc3ccc(C(=O)NC4CCN(C)CC4)cc3OC)nc2N1C1CCCC1
In short: as §1

[5] = compound: CC[C@@H]1C(=O)N(C)c2cnc(Nc3ccc(C(=O)N[C@H]4CC[C@H](N5CCN(CC6CC6)CC5)CC4)cc3OC)nc2N1C(C)C [volasertib]
In short: as §1

[6] = compound: CCn1c(C(=O)N(C2CC2)C2CC2)cc2c3c(ncn3C)c(Nc3cc(C)n(C)n3)nc21
In short: as §1

[7] = compound: CCn1cc(-c2ccnc3[nH]c(-c4cccc(CN(C)C)c4)cc23)c(-c2ccc(NC(=O)N(C)C)cc2)n1
In short: as §1

[8] = compound: CN1CCC(CNc2ccc3ncc(-c4cccc(OC(F)(F)F)c4)n3n2)CC1
In short: as §1

[9] = compound: CN1CCN(CCOc2cc(OC3CCOCC3)c3c(Nc4c(Cl)ccc5c4OCO5)ncnc3c2)CC1 [saracatinib]
In short: as §1

[10] = compound: CN1CCN(c2nc(C3=C(c4c[nH]c5ccccc45)C(=O)NC3=O)c3ccccc3n2)CC1 [sotrastaurin]
In short: as §1

[11] = compound: CN1CC[C@H](c2c(O)cc(O)c3c(=O)cc(-c4ccccc4Cl)oc23)[C@H](O)C1 [alvocidib]
In short: as §1

[12] = compound: CN1CCc2c(c3ccccc3n2Cc2ccc(C(=O)NO)cc2)C1 [Tubastatin A]
In short: as §1

[13] = compound: CNC(=O)C1=CC=CC=C1NC2=NC(=NC=C2Cl)NC3=C(C=C(C=C3)N4CCOCC4)OC
In short: as §1

[14] = compound: CNC(=O)c1ccc(Nc2ncc(C(F)(F)F)c(NCc3nccnc3N(C)S(C)(=O)=O)n2)cc1 [defactinib]
In short: as §1

[15] = compound: CNc1nc(-c2ccc3c(N)n[nH]c3c2)cc(N2C[C@@H](C(=O)NC3CCCCC3)CC[C@H]2C)n1
In short: as §1

[16] = compound: COC(=O)N[C@@H](C)CNc1nccc(-c2cn(C(C)C)nc2-c2cc(Cl)cc(NS(C)(=O)=O)c2F)n1 [encorafenib]
In short: as §1

[17] = compound: COC(=O)[C@H](CCSC)NC(=O)C1=C(C=C(C=C1)NC[C@H](CS)N)C2=CC=CC=C2
In short: as §1

[18] = compound: COc1cc(Nc2ncc3c(n2)-c2ccc(Cl)cc2C(c2c(F)cccc2OC)=NC3)ccc1C(=O)O [alisertib]
In short: as §1

[19] = compound: COc1cc2nc(-c3cc(F)ccc3O)nc(N[C@@H]3CNC[C@H]3C(C)(C)O)c2cc1OC
In short: as §1

[20] = compound: COc1cc2ncnc(Nc3ccc(F)c(Cl)c3)c2cc1OCCCN1CCOCC1 [gefitinib]
In short: as §1

Sequence of UniProt P0C869 (P0C869 whole entry, looked up): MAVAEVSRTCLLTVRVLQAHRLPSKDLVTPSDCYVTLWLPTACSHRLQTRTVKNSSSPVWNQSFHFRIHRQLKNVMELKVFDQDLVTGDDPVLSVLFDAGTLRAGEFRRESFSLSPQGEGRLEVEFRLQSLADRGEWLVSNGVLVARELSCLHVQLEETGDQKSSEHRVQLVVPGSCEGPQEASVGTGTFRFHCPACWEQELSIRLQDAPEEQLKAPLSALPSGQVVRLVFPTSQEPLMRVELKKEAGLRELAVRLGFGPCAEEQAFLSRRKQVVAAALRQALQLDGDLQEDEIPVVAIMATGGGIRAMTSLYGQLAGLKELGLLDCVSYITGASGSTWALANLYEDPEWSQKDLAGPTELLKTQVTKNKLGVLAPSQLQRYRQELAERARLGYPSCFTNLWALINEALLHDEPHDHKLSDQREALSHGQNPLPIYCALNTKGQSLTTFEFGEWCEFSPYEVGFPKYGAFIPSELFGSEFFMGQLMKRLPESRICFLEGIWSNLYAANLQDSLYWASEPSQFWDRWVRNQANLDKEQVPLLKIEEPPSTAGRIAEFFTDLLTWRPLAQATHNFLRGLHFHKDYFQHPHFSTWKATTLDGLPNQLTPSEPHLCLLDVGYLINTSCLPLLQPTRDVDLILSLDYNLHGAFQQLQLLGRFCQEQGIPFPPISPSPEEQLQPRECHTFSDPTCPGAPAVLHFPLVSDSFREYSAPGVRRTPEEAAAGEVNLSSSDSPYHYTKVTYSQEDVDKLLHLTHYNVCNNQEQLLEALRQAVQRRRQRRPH
Sequence of UniProt P67775 (P67775 whole entry, looked up): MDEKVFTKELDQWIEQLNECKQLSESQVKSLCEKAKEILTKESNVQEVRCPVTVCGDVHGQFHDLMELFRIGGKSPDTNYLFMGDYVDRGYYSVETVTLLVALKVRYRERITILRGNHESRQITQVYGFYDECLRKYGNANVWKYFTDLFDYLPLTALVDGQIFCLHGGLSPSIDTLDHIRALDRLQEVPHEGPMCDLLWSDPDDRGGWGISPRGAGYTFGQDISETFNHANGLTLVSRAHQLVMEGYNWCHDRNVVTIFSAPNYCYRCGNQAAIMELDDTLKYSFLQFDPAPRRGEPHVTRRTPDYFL
Sequence of UniProt Q9UMR5 (Q9UMR5 whole entry, looked up): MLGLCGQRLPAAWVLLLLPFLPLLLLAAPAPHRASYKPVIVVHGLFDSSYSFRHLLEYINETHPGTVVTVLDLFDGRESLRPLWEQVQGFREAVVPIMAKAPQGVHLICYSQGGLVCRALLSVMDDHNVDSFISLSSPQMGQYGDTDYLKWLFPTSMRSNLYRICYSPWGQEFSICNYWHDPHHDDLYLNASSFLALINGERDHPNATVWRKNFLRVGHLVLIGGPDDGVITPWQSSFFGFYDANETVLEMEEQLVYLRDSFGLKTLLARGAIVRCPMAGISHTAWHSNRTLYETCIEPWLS
Sequence of UniProt P42356 (P42356 whole entry, looked up): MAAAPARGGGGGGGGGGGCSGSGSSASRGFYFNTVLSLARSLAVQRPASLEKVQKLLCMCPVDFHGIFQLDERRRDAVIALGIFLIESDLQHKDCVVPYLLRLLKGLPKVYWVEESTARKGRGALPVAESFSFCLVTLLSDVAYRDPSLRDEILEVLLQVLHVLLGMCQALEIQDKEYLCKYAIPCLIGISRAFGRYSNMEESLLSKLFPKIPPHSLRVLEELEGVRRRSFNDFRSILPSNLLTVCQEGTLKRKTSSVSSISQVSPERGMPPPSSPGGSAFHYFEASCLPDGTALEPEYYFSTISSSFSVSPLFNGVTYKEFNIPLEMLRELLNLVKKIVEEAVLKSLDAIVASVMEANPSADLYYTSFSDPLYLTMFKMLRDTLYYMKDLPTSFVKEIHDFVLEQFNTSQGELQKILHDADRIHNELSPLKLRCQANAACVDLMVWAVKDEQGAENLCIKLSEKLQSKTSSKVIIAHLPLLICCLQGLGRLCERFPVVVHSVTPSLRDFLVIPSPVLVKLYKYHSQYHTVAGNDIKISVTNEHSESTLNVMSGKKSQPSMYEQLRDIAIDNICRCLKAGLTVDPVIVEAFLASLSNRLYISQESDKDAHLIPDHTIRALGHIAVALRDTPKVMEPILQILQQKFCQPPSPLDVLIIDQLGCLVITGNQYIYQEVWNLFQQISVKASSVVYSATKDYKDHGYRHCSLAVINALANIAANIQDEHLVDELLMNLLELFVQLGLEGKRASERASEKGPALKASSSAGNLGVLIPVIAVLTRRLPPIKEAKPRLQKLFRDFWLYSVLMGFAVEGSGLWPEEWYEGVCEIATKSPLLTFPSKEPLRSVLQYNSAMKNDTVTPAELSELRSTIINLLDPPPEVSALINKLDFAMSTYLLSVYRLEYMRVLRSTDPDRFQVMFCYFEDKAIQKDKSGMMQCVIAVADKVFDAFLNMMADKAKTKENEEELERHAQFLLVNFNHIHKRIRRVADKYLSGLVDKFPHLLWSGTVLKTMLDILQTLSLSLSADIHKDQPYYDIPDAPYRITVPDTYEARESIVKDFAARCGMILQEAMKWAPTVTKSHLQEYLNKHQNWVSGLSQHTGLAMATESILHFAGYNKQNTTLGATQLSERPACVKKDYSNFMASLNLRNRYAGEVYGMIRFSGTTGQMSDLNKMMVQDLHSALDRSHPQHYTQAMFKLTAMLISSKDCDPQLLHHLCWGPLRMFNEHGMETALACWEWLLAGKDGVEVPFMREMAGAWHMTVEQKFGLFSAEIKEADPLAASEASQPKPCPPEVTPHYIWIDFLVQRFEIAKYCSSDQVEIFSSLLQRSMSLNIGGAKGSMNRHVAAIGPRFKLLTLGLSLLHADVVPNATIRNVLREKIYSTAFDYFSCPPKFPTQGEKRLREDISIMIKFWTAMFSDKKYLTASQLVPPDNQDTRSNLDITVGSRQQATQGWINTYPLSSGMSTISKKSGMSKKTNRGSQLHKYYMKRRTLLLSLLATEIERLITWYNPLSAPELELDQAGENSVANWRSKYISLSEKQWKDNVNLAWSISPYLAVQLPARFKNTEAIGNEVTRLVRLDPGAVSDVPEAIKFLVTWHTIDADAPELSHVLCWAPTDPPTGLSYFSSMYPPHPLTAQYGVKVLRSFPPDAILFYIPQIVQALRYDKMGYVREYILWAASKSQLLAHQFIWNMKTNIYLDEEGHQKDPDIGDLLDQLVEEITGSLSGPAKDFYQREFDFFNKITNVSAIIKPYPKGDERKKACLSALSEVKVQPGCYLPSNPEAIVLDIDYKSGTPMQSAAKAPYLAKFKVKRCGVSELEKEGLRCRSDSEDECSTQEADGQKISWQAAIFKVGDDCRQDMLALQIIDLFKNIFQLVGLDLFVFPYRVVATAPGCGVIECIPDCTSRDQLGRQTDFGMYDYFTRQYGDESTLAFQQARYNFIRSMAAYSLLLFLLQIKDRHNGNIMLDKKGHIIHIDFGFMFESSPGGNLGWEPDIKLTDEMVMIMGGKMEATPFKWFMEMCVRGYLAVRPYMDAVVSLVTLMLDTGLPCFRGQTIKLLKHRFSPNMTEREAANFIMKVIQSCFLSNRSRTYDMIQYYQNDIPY
Sequence of UniProt Q9UBF8 (Q9UBF8 whole entry, looked up): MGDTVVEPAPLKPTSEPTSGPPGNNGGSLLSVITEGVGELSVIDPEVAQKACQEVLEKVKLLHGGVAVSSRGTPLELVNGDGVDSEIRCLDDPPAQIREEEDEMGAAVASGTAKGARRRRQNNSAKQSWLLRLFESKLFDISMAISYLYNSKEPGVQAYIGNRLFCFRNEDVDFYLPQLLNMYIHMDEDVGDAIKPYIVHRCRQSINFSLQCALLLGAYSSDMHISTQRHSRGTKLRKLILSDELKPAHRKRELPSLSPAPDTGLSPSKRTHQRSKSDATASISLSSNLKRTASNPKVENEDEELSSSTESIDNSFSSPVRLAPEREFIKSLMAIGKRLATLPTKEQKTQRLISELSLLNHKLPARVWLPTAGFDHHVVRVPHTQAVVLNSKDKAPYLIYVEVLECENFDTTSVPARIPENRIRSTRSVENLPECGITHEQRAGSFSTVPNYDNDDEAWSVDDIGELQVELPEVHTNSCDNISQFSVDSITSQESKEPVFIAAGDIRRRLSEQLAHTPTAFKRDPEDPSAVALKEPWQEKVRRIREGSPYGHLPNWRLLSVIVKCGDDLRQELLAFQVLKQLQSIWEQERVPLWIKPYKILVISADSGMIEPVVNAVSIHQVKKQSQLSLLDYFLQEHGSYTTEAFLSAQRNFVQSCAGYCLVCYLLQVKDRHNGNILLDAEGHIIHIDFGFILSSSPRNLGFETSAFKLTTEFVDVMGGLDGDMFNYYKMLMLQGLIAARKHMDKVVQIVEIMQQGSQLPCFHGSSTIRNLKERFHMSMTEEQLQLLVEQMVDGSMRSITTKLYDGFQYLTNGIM
Sequence of UniProt Q13362 (Q13362 whole entry, looked up): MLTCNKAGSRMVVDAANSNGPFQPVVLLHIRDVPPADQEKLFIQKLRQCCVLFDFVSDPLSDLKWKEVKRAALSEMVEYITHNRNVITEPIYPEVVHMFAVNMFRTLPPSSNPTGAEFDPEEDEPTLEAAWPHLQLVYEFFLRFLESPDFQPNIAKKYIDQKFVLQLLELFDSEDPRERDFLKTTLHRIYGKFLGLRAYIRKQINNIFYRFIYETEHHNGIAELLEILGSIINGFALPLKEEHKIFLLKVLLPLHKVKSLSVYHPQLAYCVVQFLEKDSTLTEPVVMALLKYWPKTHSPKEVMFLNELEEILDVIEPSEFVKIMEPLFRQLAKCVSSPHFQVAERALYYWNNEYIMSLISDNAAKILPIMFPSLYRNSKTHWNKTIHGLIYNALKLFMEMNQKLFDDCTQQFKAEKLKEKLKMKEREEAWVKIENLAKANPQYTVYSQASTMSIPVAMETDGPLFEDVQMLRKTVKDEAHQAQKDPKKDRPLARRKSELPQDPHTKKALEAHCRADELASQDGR

Row | Target | log2 fold change [1] | log2 fold change [2] | log2 fold change [3] | log2 fold change [4] | log2 fold change [5] | log2 fold change [6] | log2 fold change [7] | log2 fold change [8] | log2 fold change [9] | log2 fold change [10] | log2 fold change [11] | log2 fold change [12] | log2 fold change [13] | log2 fold change [14] | log2 fold change [15] | log2 fold change [16] | log2 fold change [17] | log2 fold change [18] | log2 fold change [19] | log2 fold change [20]
1 | PICALM (UniProt H0YEH1) | 0.05 | -0.094 | -0.018 | -0.008 | -0.011 | -0.014 | -0.54 (active) | 0.248 | 0.056 | 0.126 | -0.206 | 0.126 | 0.098 | 0.006 | 0 | -0.038 | 0.098 | 0.049 | -0.042 | -0.036
2 | PDE4DIP isoform 4 (UniProt Q5VU43) | 0.027 | 0.011 | 0.092 | 0.046 | 0.025 | 0.04 | -0.04 | -0.005 | 0.034 | -0.014 | -0.038 | 0.004 | -0.003 | -0.018 | 0.036 | 0.006 | 0.004 | 0.023 | -0.007 | -0.059
3 | POLR2B (UniProt P30876) | 0.021 | -0.004 | 0.039 | -0.049 | -0.074 | 0.01 | -0.029 | 0.017 | 0.016 | 0.024 | -0.008 | -0.092 | 0.057 | 0.004 | -0.026 | 0.022 | 0.121 | 0.002 | -0.018 | 0.012
4 | PPP2R5C isoform 5 (UniProt Q13362) | -0.056 | -0.013 | -0.03 | -0.063 | 0.014 | 0.058 | 0.046 | -0.08 | 0 | -0.011 | 0.016 | -0.018 | 0.012 | 0.029 | -0.048 | 0.029 | -0.039 | 0.002 | -0.014 | 0.004
5 | PICALM (UniProt Q13492) | -0.004 | -0.004 | 0.037 | 0.04 | 0.014 | 0.004 | 0.098 | -0.021 | 0.009 | -0.061 | -0.021 | 0.029 | -0.032 | -0.037 | -0.033 | 0.042 | 0.014 | 0.008 | 0.017 | 0.008
6 | PDXK (UniProt O00764) | 0.005 | -0.001 | -0.014 | 0.329 (active) | 0.025 | -0.004 | -0.134 | 0.156 | -0.023 | -0.016 | -0.031 | -0.005 | 0.027 | 0.047 | 0.06 | -0.032 | -0.012 | -0.038 | 0.016 | -0.022
7 | PDIA4 (UniProt P13667) | -0.007 | -0.02 | -0.028 | 0.017 | 0.012 | -0.008 | 0.036 | -0.045 | 0.012 | 0 | 0.025 | 0.05 | -0.008 | -0.042 | -0.012 | -0.011 | -0.027 | -0.007 | -0.001 | -0.011
8 | PI4KA (UniProt P42356) | 0.005 | 0.014 | 0 | 0.007 | -0.064 | 0.019 | -0.069 | 0.164 | 0.016 | 0.056 | -0.006 | -0.165 | 0.035 | 0.006 | -0.029 | 0.026 | -0.005 | 0.028 | 0.019 | 0
9 | PIKFYVE (UniProt Q9Y2I7) | -0.022 | 0.042 | 0.26 | -0.036 | -0.047 | 0.04 | -0.056 | 0.038 | 0.054 | 0.038 | -0.049 | -0.126 | 0.032 | 0.078 | -0.031 | 0.044 | 0.088 | 0.031 | 0.004 | -0.005
10 | PTPN7 isoform 3 (UniProt P35236) | 0.016 | 0.06 | 0.026 | -0.025 | -0.06 | 0.063 | -0.076 | 0.124 | 0.005 | 0.015 | -0.082 | -0.138 | 0.057 | 0.017 | 0.038 | -0.051 | 0.122 | 0.021 | -0.023 | -0.025
11 | PPT2 isoform 3 (UniProt Q9UMR5) | 0.007 | 0.012 | 0.028 | 0.01 | -0.023 | -0.026 | 0.007 | 0.018 | -0.011 | 0.003 | -0.051 | 0.014 | -0.005 | -0.067 | 0 | -0.014 | 0.059 | 0.013 | 0.015 | 0.031
12 | PLA2G4B isoform 6 (UniProt P0C869) | 0.05 | 0.069 | 0.002 | 0.144 | 0.018 | -0.191 | 0.034 | -0.014 | 0.101 | -0.168 | -0.035 | 0.054 | -0.032 | 0.024 | 0.051 | 0.09 | 0.177 | -0.009 | 0.073 | 0.115
13 | PIGO (UniProt Q8TEQ8) | -0.112 | 0.109 | 0.064 | 0.013 | -0.069 | -0.081 | -0.029 | -0.043 | -0.013 | -0.499 (active) | 0.038 | -0.112 | -0.095 | 0.046 | 0.143 | 0.019 | -0.121 | 0.061 | -0.073 | 0.013
14 | PFKFB2 (UniProt O60825) | -0.011 | 0.011 | 0.008 | 0.004 | -0.025 | 0.015 | -0.021 | -0.029 | 0.012 | 0.002 | 0.017 | -0.045 | 0.03 | -0.02 | -0.035 | 0.015 | -0.124 | 0.014 | 0.006 | 0.014
15 | PI4KB (UniProt Q9UBF8) | 0.222 (active) | 0.011 | -0.051 | 0.049 | -0.026 | -0.016 | -0.038 | 0.134 | -0.006 | 0.012 | 0.005 | -0.032 | 0.228 | 0.094 | 0.056 | 0.081 | -0.069 | -0.001 | -0.097 | 0
16 | PPP2CA (UniProt P67775) | 0.061 | -0.008 | -0.012 | 0.032 | -0.012 | 0.02 | 0.13 | 0.049 | 0.039 | -0.047 | -0.062 | -0.018 | 0.026 | -0.064 | -0.019 | 0.128 | -0.374 (active) | -0.016 | -0.013 | -0.009
